Compound activity (PubChem)
Rows were chosen to be rich in hits. Some 19% of all compounds tested hit in one or more screens of this group.
HT1080 IDH1KD tx – qHTS for induction of synthetic lethality in tumor cells producing 2HG: qHTS for the HT-1080-IDH1KD cell line; Potency, µM (titrated, usually from 46.1 µM), for inactives: at the top dose activity, negative = toxicity, actives largely listed as cytotoxic; HT-1080 IDH1 knockdown viability, ATP luminescence, 48 h; 360,000 tested, 2% active;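 further: potency means the concentration at half of the fitted maximal effect; 0% = DMSO wells and -100% = cell-free medium wells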
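Luminescent ATP read-out (CellTiter-Glo, 10 min at room temperature) after 48 h compound exposure at 37 °C gave viability of IDH1-knockdown HT-1080 cells. Activity was normalised to DMSO and cell-free wells, then fitted as concentration-response curves.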
DT40 TDP1 CPT – qHTS for Inhibitors of human tyrosyl-DNA phosphodiesterase 1 (TDP1): qHTS in cells in presence of CPT; AID 686979, 2013; 420,000 tested, 12% active; chicken DT40 Tdp1-/-;hTDP1 cells + 20 nM CPT, ATP luminescence, 48 h; Potency, µM (titrated, usually from 46.2 µM), without a hit: top-dose activity change, negative = growth inhibition, hits mostly inhibitors; further: potency means the concentration at half of the fitted maximal effect; nearly all actives have a fitted effect of over 55% in size
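Chicken DT40 Tdp1-/- cells complemented with human TDP1, 400 cells/well, exposed to compounds plus 20 nM camptothecin for at least 48 h at 37 C; viability read as ATP content by CellTiter-Glo luminescence.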
uPA surface inh – qHTS for Inhibitors of Cell Surface uPA Generation; 330,000 tested, 0.31% active; Potency, µM (highest dose often 38.3 µM), without a hit: top-dose activity change, negative = inhibition, hits mostly inhibitors; cell surface uPA generation assay, qHTS; active means well fitted inhibition curve with a large enough effect; inconclusive means small, poorly fitted or top-dose-only effect; inactive means no such curve, though single readings can be large or run the other way; tested in mouse RAW 264.7 cells; further: potency means the concentration at half of the fitted maximal effect; nearly all actives have a fitted effect of over 55% in size
HT1080-NT tox – qHTS for induction of synthetic lethality in tumor cells producing 2HG: qHTS for the HT-1080-NT fibrosarcoma cell line | HT-1080-NT fibrosarcoma viability, CellTiter-Glo ATP luminescence, 48 h | Potency, µM (highest dose often 46.1 µM), without a hit: at the highest dose activity, negative = less viability, usual class: cytotoxic | 360,000 tested, 1.6% active | AID 686970, 2013;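 further: NT is the 2HG producing partner of a matched IDH1 knockdown line; potency means the concentration at half of the fitted maximal effect; 0% = DMSO-treated cells and -100% = media-only wells without cells; nearly all actives have a fitted effect of over 55% in size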
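A 48-hour cytotoxicity screen used HT-1080-NT cells plated 2 hours before compound delivery. ATP-based CellTiter-Glo luminescence measured viability, normalized to DMSO and no-cell controls.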
IL1B secr inh – qHTS for Inhibitors of Inflammasome Signaling: IL-1-beta AlphaLISA Primary Screen | THP-1 LPS/ATP IL-1B secretion, AlphaLISA, 16 h; active compounds read low | activity change, % at 57.5 µM | 360,000 tested, 4.7% active | AID 743279, 2014; in the data active means activity change below about -50%; inconclusive means mostly about -30% to -49%
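Secreted IL-1B measured by AlphaLISA bead assay after 16 h compound exposure of THP-1 cells; compounds (final up to 57.5 uM) added 1 h before LPS (250 ng/mL) and ATP (1.25 mM) stimulation; lower signal means less secretion.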
DT40 TDP1 no CPT – qHTS for Inhibitors of human tyrosyl-DNA phosphodiesterase 1 (TDP1): qHTS in cells in absence of CPT; DT40 Tdp1-/- hTDP1 cells, no CPT, ATP luminescence, 48 h; Potency, µM (doses to about 46.2 µM), for the others: at the highest dose activity change, negative = growth inhibition, actives largely listed as inhibitors; 420,000 tested, 15% active; AID 686978, 2013; further: potency means the concentration at half of the fitted maximal effect; nearly all actives have a fitted effect of over 55% in size
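DT40 Tdp1-/-;hTDP1 cells, no CPT (DMSO vehicle only), 400 cells/well; compounds pin-transferred; ≥48 hr, 37 °C; CellTiter-Glo 30 min RT dark, luminescence read.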
* = called active by the depositor; ? = inconclusive; . = not tested or not shown; [ ] = remark or other dose. Unless noted, the call rests on the fitted dose curve; in most records, active means well fitted curve in the direction sought with a large enough effect; inconclusive means small, poorly fitted or top-dose-only effect, or another doubt; inactive means no such curve, though single readings can be large; an effect the other way counts as inactive or inconclusive. Unless noted, on the % scale 0 is the no-effect control and ±100 the full control effect.

SMILES	HT1080 IDH1KD tx	DT40 TDP1 CPT	uPA surface inh	HT1080-NT tox	IL1B secr inh	DT40 TDP1 no CPT
CCCNC(=O)N1CCN(c2nc(C(C)C)c3c(c2C#N)CC(C)(C)OC3)CC1	-12.7%	29.1µM*	-96.4%	-5.6%	-10.2	-63.3%
C[C@@H]1CCCCO[C@H](CN(C)S(=O)(=O)c2ccc(F)cc2)[C@@H](C)CN([C@H](C)CO)C(=O)c2cc(NC(=O)Nc3ccc(C(F)(F)F)cc3)ccc2O1	-17.5%	9.2µM*	.	-12.3%	-15.8	8.2µM*
COc1ccc(CSc2nc3ccncc3n2CC(=O)Nc2ccc(C)c(F)c2)cc1	.	-28.5%	.	.	.	-15.0%
COC(=O)c1c(SCC(=O)NC2CCCCC2)[nH]c2ccccc2c1=O	-7.0%	14.1%	2.4%	8.4%	9.5	?
CCCCNc1c(-c2cccc(SC3CCCCC3)c2)nc2ccc(Cl)cn12	-20.6%	?	-8.5%	-0.3%	-8.5	?
O=C1NC(=Nc2cccc(O)c2)S/C1=C\c1cccc([N+](=O)[O-])c1	?	2.1%	-12.8%	?	-27.8	?
CCC1=Nc2cc(C(=O)NCc3ccco3)ccc2Sc2ccc(C)cc21	1.3µM*	1.46µM*	-6.6%	1.3µM*	2.7	1.3µM*
COc1cc(/C=N/NC(=O)c2ccc(CSc3nc4ccccc4[nH]3)cc2)cc(OC)c1OC	-18.9%	18.4µM*	-6.8%	-7.4%	5.7	13µM*
O=C(Nc1ccc(-c2csc(Nc3ccccc3)n2)cc1)c1cccc(C(F)(F)F)c1	?	2.91µM*	-22.4%	?	115.6	4.11µM*
COc1cc2c(cc1NC(=O)COC(=O)[C@@H](NS(=O)(=O)c1cccc(Cl)c1)C(C)C)oc1ccccc12	-18.6%	?	10.8%	-6.9%	0.0	16.4µM*
COc1ccc(N(C(=O)c2ccccc2F)S(=O)(=O)c2ccc3c(c2)n(C)c(=O)n3C)cc1	.	11.2%	.	.	.	-3.6%
C[C@H]1CCCCO[C@@H](CN(C)C(=O)NC2CCCCC2)[C@@H](C)CN([C@@H](C)CO)C(=O)c2cc(NC(=O)Cc3ccccc3)ccc2O1	-12.7%	-9.0%	.	-23.5%	-21.7	18.4µM*
CN(C1CCCCC1)S(=O)(=O)c1ccc2c(c1)c(=O)c(C(=O)NCc1ccccc1Cl)cn2C	.	-13.7%	.	.	.	0.9%
CC(C)NC(=O)N(C)C[C@@H]1Oc2ccc(NC(=O)Nc3ccc(C(F)(F)F)cc3)cc2CC(=O)N([C@H](C)CO)C[C@@H]1C	?	?	7.1%	?	13.6	?
Cc1ccc(S(=O)(=O)N(C(=O)c2ccco2)c2cc3sc(=O)oc3c3ccccc23)cc1	?	5.17µM*	0.6%	?	6.1	2.59µM*
Cn1cc(/C=C/c2cc[n+](C)cc2)c2cc(Cl)ccc21	?	0.651µM*	-6.3%	-14.9%	-60.4*	0.731µM*
COc1cc(C(=O)Oc2cccc(C=O)c2)cc(OC)c1OC	?	25.9µM*	1.6%	?	20.2	?
CCOc1ccc(N(C(C)C(=O)Nc2ccc(OC)cc2)S(C)(=O)=O)cc1 (centres undefined)	?	-18.5%	5.8%	16.4%	12.7	-8.9%
Cc1ccc(NC(=O)c2cc3c(=O)[nH]c4ccccc4c3n2C)cc1F	.	?	.	.	.	-26.1%
S=C(NCCc1ccccc1)NC1CC2CCC(C1)N2Cc1ccccc1 (centres undefined)	-7.6%	?	-1.9%	-15.2%	-60.1*	?
COc1ccc(CNC(=O)C2CCCN(S(=O)(=O)c3ccc4c(c3)C(C)(C)C(=O)N4C)C2)cc1 (centres undefined)	2.0%	-14.2%	-5.6%	0.8%	20.6	?
CC1Cc2cc(S(=O)(=O)N3CCC(C(=O)NCc4ccco4)CC3)ccc2N1C(=O)C1CCC1 (centres undefined)	-5.8%	?	-7.7%	-19.6%	-19.3	23.1µM*
O=C(COc1ccc(Cl)cc1)N(Cc1ccccc1)c1nc(-c2ccccc2)cs1	9.1%	?	-0.9%	8.2%	8.2	25.9µM*
CC1CCN(CCCNC(=O)c2cc(Sc3ccc(F)cc3)nc3ccccc23)CC1	.	23.1µM*	.	.	.	?
CC(=O)Nc1ccc(N2C(C(C)=O)=NN(c3ccccc3)C2c2cccs2)cc1 (centres undefined)	?	?	.	-5.7%	-2.5	?
SMILES	HT1080 IDH1KD tx	DT40 TDP1 CPT	uPA surface inh	HT1080-NT tox	IL1B secr inh	DT40 TDP1 no CPT
Oc1ccc(/C=N/N(Cc2ccccc2)c2ccccc2)c(O)c1O	-27.5%	25.9µM*	-2.6%	-26.5%	?	18.4µM*
C=CCN1C(=O)c2ccc(C(=O)Nc3ccccn3)cc2C1=O	-0.2%	-0.2%	4.1%	5.2%	-8.5	0.7%
Cc1ccc(C)c(N2CCN(C(=O)CNS(=O)(=O)c3cccs3)CC2)c1	5.7%	-28.6%	1.6%	-15.3%	-0.6	-18.8%
O=C(Nc1ccccc1)N1CCC2(CC1)CCN(C(=O)c1ccco1)CC2	.	-21.6%	.	.	.	?
Cc1ccc2oc(=O)c3cc(C(=O)Nc4ccccc4C(N)=O)sc3c2c1	.	7.6%	.	.	.	2.4%
CC1(C(=O)NS(=O)(=O)c2ccccc2OC(F)(F)F)CCN1C(=O)c1ccco1 (centres undefined)	12.8%	-0.4%	.	13.8%	23.7	-1.1%
COC(=O)[C@H](CC(C)C)NC(=O)Cn1cnc2c(NCc3ccccc3)ncnc21	10.0%	-16.4%	9.8%	-1.2%	0.3	-4.5%
Cc1c(OCC(=O)NCCN2CCOCC2)ccc2c(-c3ccccc3)cc(=O)oc12	0.5%	7.0%	-2.9%	7.7%	14.8	?
CNC(=O)COC(=O)/C=C/c1cn(-c2ccccc2)nc1-c1ccc2c(c1)OCCO2	5.7%	9.1%	3.4%	0.0%	0.0	1.6%
CNC(=O)c1c(NC(=O)c2ccc(S(=O)(=O)N3CCCCC3C)cc2)sc2c1CCC2 (centres undefined)	.	13µM*	.	.	.	14.6µM*
O=C(NC(c1ccc2c(c1)OCO2)c1ccccn1)C1CCN(CCOc2ccccc2)CC1 (centres undefined)	-1.4%	11.5%	.	-3.9%	-13.7	-25.4%
CCOC(=O)N1CCN(CC(=O)Nc2nccs2)CC1	7.9%	-0.5%	.	16.3%	8.5	0.1%
COc1ccc2nc(-n3c(O)c(C4=c5ccccc5=NC4=O)[nH]c3=S)sc2c1	-23.7%	?	-0.1%	-23.0%	-6.0	23.1µM*
